For 58 compounds, viability results are on record in PubChem BioAssay AID818 (SRMLSC, 2007).

As usually defined, the viability is a read-out of living cells in per cent, often relative to untreated cells.

Molecules are shown by their SMILES. About 2,100 (1.5%) of roughly 140,000 compounds were called active. Shown is part of a subset that was picked to be rich in actives. Unmarked numbers belong to inactive results.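 How the source made its calls: active means viability at or under a set limit, the compound median less 4 SD (cut at about 6% in these data); inactive means the rest.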

The test is described as follows: primary screen for growth suppressors in beta-catenin knockout HCT116 cells (colon tumor, human) (AID 818).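 Further: 0% = Hyamine 1622 control at 20 µM and 100% = untreated cell control.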 Conditions: CellTiter-Glo, 60 h, at 10 µM, active compounds read low.
Regarding `Cc1ccc(-n2c(SCC(=O)N/N=C/C=C/c3ccccc3[N+](=O)[O-])nc3ccccc3c2=O)cc1`, the viability was 83.5%.
In the case of `Cc1nc(Cl)c2oc3ccccc3c2n1`, the viability was 2.84% (active).
With `CCN(CC)S(=O)(=O)c1cccc(C(=O)Nc2ccccc2)c1` the figure was 80.8%; with `CCC(C)NCCOCCOc1ccc(Br)cc1C` (stereo not drawn), 70.2%; with `C=CCNC(=O)/C=C/c1ccc(C(C)C)cc1`, 90.7%.
Turning to `O=C(O)C1CC(=O)N(Cc2cccnc2)C1` (stereo not drawn), the viability was 90.7%.
Turning to `CCOc1ccc(NC(=S)N2CCC(N(C)CC3CCCO3)CC2)cc1` (stereo not drawn), the viability is 96.9%.
For `Cc1ccc(C(=O)Oc2coc(CSc3nnc(NC(=O)c4cccs4)s3)cc2=O)cc1C`, the viability was 96.1%.
With `Cc1cc(-c2n[nH]c(=S)n2/N=C/C(Br)=C/c2ccccc2)n[nH]1` the figure was 2.95% (active); with `Cc1cc(C)nc(NC(=O)c2cccc([N+](=O)[O-])c2)c1`, 97.8%; with `CCCn1nc(NS(=O)(=O)c2ccccc2)c2cc3cc(C)ccc3nc21`, 91.5%.
For the compound `Cc1ccc(C(=O)NC(=S)NCCN2CCOCC2)cc1`, the viability was 101%.
With `Cc1ccc(-c2csc(NC(=O)c3cccs3)n2)cc1` the figure was 95.5%; with `Cc1ccc(S(=O)(=O)c2ccc(Cl)cc2)cc1S(=O)(=O)NC(C(=O)O)C(C)C` (stereo not drawn), 97.6%.
Consider `CCOC(=O)c1cnc(-c2ccccc2)nc1Oc1ccc(C)cc1`, for which the viability was 89.3%.
`CN(C)CCCn1c(N)c(C#N)c2nc(C#N)c(C#N)nc21`: the viability was 5.78% (active).
With `C/C(=N\N1CCN(Cc2ccc(C)cc2)CC1)c1ccco1` the figure was 99.1%; with `C=CCn1c(SCc2ccc(Cl)c(Cl)c2)nnc1C(CO)NC(=O)c1ccc(OC)cc1` (stereo not drawn), 90.7%; with `Cc1cc(C)c2c(n1)sc1c(=O)n(-c3ccccc3)c(=O)[nH]c12`, 95.9%.
As for `S=C(NCc1ccc(Cl)cc1)NC1CCCCC1`, the viability is 66%.
With `CN(C)S(=O)(=O)c1cccc(C(=O)Nc2cccnc2)c1` the figure was 97.9%; with `Cn1cc([N+](=O)[O-])c(C(=O)Nc2ccc3c(c2)OCCO3)n1`, 5.15% (active); with `Nc1c(C(=O)NCc2ccccc2)nnn1Cc1cccc(Cl)c1`, 25.6%.
On to `CC(C[N+](C)(C)C)OC(N)=O` (stereo not drawn), for which the viability was 1.28% (active).
With `CCOc1ccc2nc(NC(=O)c3cc([N+](=O)[O-])ccc3N3CCOCC3)sc2c1` the figure was 39.5%; with `CCCCC(C(=O)OCC(=O)c1ccc(OC)cc1)N1C(=O)c2ccccc2C1=O` (stereo not drawn), 103%.
With `Cc1nc2ccccc2cc1O` the figure was 92.2%; with `COC(=O)c1sc2ncccc2c1OCc1ccc(Cl)cc1Cl`, 67.4%; with `Cc1ccc(Sc2ccncc2S(N)(=O)=O)cc1`, 87.3%.
With `Cc1ccc(CCCOC(=O)C[N+]2(C)CCCC2)cc1` the figure was 97%; with `O=C1/C(=C\c2ccccc2Cl)SC(=S)N1CCC(=O)N1CCCc2ccccc21`, 4.79% (active); with `COc1cc(NS(=O)(=O)c2ccccc2)ccc1-n1nc(C)cc1C`, 101%.
As for `CCN1/C(=C/c2ccc3ccc(C)cc3[n+]2CC)Sc2ccccc21`, the viability is 2.41% (active).
With `OCCCN1c2ccccc2Nc2nnc(-c3ccccc3)cc21` the figure was 46.3%; with `CCOc1cc(N2CCOCC2)c(OCC)cc1NC(=O)COc1cccc2cccnc12`, 4.29% (active).
As for `COc1ccc(OC)c(C2C3=C(N=c4s/c(=C\c5cccc(O)c5)c(=O)n42)c2ccccc2CC3)c1` (stereo not drawn), the viability is 3.2% (active).
With `Cc1ccc(C(=O)N/C(=C/c2cccnc2)C(=O)O)cc1` the figure was 87.7%; with `CCOC(=O)c1c(NC(=O)C2(C)Cc3ccccc3C(=O)O2)sc2c1CCCC2` (stereo not drawn), 79.4%.
With `CC(CC(=O)Nc1cc(C(F)(F)F)ccc1Cl)c1ccccc1` (stereo not drawn) the figure was 61.2%; with `O=C(COc1ccc(/C=N/NC(=O)c2ccc(O)cc2)cc1)Nc1ccc([N+](=O)[O-])cc1`, 64.3%; with `C/C(=N\NC(=O)Cc1ccc(F)cc1)c1ccc(F)cc1`, 99.1%.
For the compound `COc1ccc(-n2c(=S)[nH]c3sc4c(c3c2=O)CCc2ccccc2-4)cc1`, the viability is 81%.
With `O=C(CC(O)(C(F)(F)F)C(F)(F)F)Nc1ccc(Cl)c(Cl)c1` the figure was 2.26% (active).
Turning to `COCCNc1nc(N)c([N+](=O)[O-])c(NCCO)n1`, the viability is 98.5%.
With `CSCC[C@H](NC(=O)OC(C)(C)C)C(=O)N/N=C/c1cc2ccc(C)cc2nc1Cl` the figure was 1.02% (active).
With `COc1ccc(OC)c(-c2c(=O)n(OCc3ccccc3Br)c3ccccc3[n+]2[O-])c1` the figure was 74.9%.
Turning to `COc1cccc(/C=N/Nc2ncc(C(F)(F)F)cc2Cl)c1O`, the viability was 2.51% (active).
With `COc1ccc(/C=C(/NC(=O)c2ccc(C)cc2)c2nc3ccccc3[nH]2)cc1OC` the figure was 87.3%; with `CCOC(=O)c1ccccc1NS(=O)(=O)c1ccc(OC)cc1`, 17.6%.
With `O=C(Cn1nnc(-c2ccccc2)n1)N/N=C/c1ccc(-c2ccc(Cl)cc2)o1` the figure was 80.7%.
For the compound `CCOC(=O)c1cnc(-n2nc(C)cc2C)nc1-n1nc(C)cc1C`, the viability was 103%.
With `O=C(CC(=O)Nc1ccc(Cl)c(Cl)c1)N/N=C/c1ccc(O)cc1` the figure was 81%; with `Cc1cc(NC(=O)CCC(=O)N(c2ccccc2)C(C(=O)NC2CCCC2)c2ccncc2)no1` (stereo not drawn), 80%.
As for `CN(C)C(=O)c1ccc2c(c1)C1C3CCC(C3)C1C(c1ccccc1)N2` (stereo not drawn), the viability was 83.3%.
For `CCC(CC)C(=O)N1CCN(c2cccc(C)c2C)CC1`, the viability is 43.6%.
With `CCOC(=O)c1cnc(-n2nc(C)cc2C)nc1NNc1cc(C)nc(-c2ccccc2)n1` the figure was 3.41% (active); with `COc1ccc(NC(=O)CC2C(=O)OCC3CCCCN32)cc1Cl` (stereo not drawn), 93.4%; with `O=C(CN1CCN(c2ccc(O)cc2)CC1)NC1CCCc2ccccc21` (stereo not drawn), 74%.
